Measured values published in PubChem BioAssay AID652231 (Johns Hopkins Ion Channel Center, 2013).
The whole screen tested about 2,300 compounds, of which about 55 (2%) were called active.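 Rule for the calls: active = duplicate-averaged calcium signal over 20% of the ionomycin maximum, relative to buffer baseline; inactive = the rest.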 Shown is part of a subset that was picked to be rich in actives.

experiment: calcium mobilization in TMEM16A/YFP HEK293 cells, confirmation, counter-screen for TMEM16A inhibitor project (AID 652231); conditions: TMEM16A/YFP HEK293, Fluo4 calcium mobilization, at 10 µM; stronger effect = higher value;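 for calcium response (% of ionomycin): each well's signal is peak minus trough fluorescence divided by its pre-addition baseline; 0% = buffer wells and 100% = ionomycin wells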

SMILES	calcium response (% of ionomycin)
Cc1nc(C)c(-c2csc(NCCc3ccccc3)n2)s1	inactive
CCN(CC)S(=O)(=O)c1ccc(N(C)Cc2ccc(C(F)(F)F)cc2)nc1	inactive
CCCCCc1ccc(-c2ccc(C(=O)O)cc2)nc1	inactive
O=C(NCCc1ccc2c(c1)OCCO2)c1cc2ccccc2o1	inactive
O=c1cc(C(F)(F)F)[nH]c(=O)n1C1CCCCC1	inactive
CN(c1cccc(NC(=O)c2ccc(CN3CCc4ccccc4C3)cc2)c1)S(C)(=O)=O	inactive
Cc1ccc(-c2csc(-c3c[nH]c4ccccc34)n2)cc1	inactive
Cc1cccc(-n2c(SCC(N)=O)nc3c(c2=O)C2(CCCCC2)Cc2ccccc2-3)c1	inactive
CSc1nsc(NC(=O)Nc2ccccc2)n1	inactive
Cc1ccc(-n2ncc3c(N4CCN(c5ccc(F)cc5)CC4)ncnc32)c(C)c1	inactive
CN(C)c1cc[n+](Cc2ccccc2)cc1	inactive
CCOC(=O)C1CCN(c2ncnc3c2oc2ccc(Br)cc23)CC1	inactive
Cc1ccc(N2C(=O)S/C(=C/c3cn(C)c4ccccc34)C2=O)cc1	inactive
COC(=O)c1ccc(COC(=O)c2c(C)nn(Cc3ccccc3Cl)c2Cl)o1	inactive
CCOC(=O)c1cccc(NC(=O)CCn2nnc3ccccc32)c1	inactive
CN(Cc1cccnc1)C(=O)c1cc(COc2ccc3ncccc3c2)on1	inactive
Cc1ccc(C)c(N2CCN(C(=O)CCCCn3c(=O)[nH]c4ccccc4c3=O)CC2)c1	inactive
Fc1ccc(CSc2nnc(-c3cc4c(s3)-c3ccccc3CC4)o2)cc1	inactive
COc1ccc(CN(C)C(=O)CC(c2ccccc2)c2ccccc2)cc1	inactive
Cc1[nH]n(-c2cccc(Cl)c2)c(=O)c1-c1ccc(Cl)cc1	inactive
Cc1ccc(N)cc1-n1c(C)ccc1C	inactive
CC(NC(=O)c1ccco1)C(=O)Nc1nc(-c2ccccn2)cs1 (configuration not stated)	inactive
CCC(=O)Nc1ccc2nc(C)n(Cc3ccccc3Cl)c(=O)c2c1	inactive
S=C(NCc1ccc(Cl)cc1)NC12CC3CC(CC(C3)C1)C2	inactive
COc1cc(CC(=O)Nc2nc(-c3ccc(F)c(F)c3)cs2)cc(OC)c1OC	inactive
CCCCn1ccnc1C(=O)c1cccc(S(=O)(=O)N2c3ccccc3CC2C)c1 (configuration not stated)	inactive

SMILES	calcium response (% of ionomycin)
Cc1ccc(NC(=O)C(C)c2cccc(C(=O)c3ccccc3)c2)cc1 (configuration not stated)	20.5% (active)
COc1ccc(CNc2nnnn2C)cc1	inactive
CCCOc1ccc(Cc2c(Cl)nc(SC)nc2NC)cc1	inactive
CCOC(=O)N1CCN(C(=O)c2ccc3c(c2)N(Cc2ccc(C)cc2)CCS3)CC1	inactive
COc1ccc(-c2nc(CCNC(=O)c3ccc(Br)o3)cs2)cc1	inactive
CC1=NN(c2cccc(Cl)c2)C(=O)C12CC(C)=C(C)CS2 (configuration not stated)	inactive
Cc1ccc(C(=O)O)cc1-c1ccc(/C=C2\SC(=O)N(CC(=O)Nc3ccc4c(c3)OCO4)C2=O)o1	inactive
O=C1NC(=O)C2C1C(c1ccc([N+](=O)[O-])cc1)=NN2Cc1ccccc1 (configuration not stated)	inactive
Cc1cccc(N=Nc2c(O)[nH]c3ccc(F)cc23)c1	inactive
CCOC(=O)C1=C(CN2CCc3ccccc32)NC(=O)NC1c1cccc([N+](=O)[O-])c1 (configuration not stated)	inactive
CSc1nnc2c(n1)OC(c1ccsc1)N(C(C)=O)c1ccccc1-2 (configuration not stated)	inactive
N#Cc1nc(N)nc(N(c2ccccc2)c2ccccc2)n1	inactive
CCCCNC(=O)CSc1nc2n[nH]c(C)c2c(=N)n1-c1cccc(Cl)c1C	inactive
O=C(Nc1cccc(S(=O)(=O)Nc2ccc(Cl)cc2)c1)c1ccc2c(c1)OCCO2	inactive
O=C(N/N=C/c1cc(Cl)cc([N+](=O)[O-])c1O)C(O)(c1ccccc1)c1ccccc1	inactive
Cc1ccc(F)cc1NC(=O)Cc1nn(C)c(=O)c2ccccc12	inactive
Cc1nc(SCC(=O)N2CCc3ccccc3C2)c2c(C)c(C)sc2n1	inactive
C=CCSc1nsc(NC(=O)Nc2cccc(C(C)=O)c2)n1	inactive
Cc1ccccc1-n1nnnc1SCCCC(=O)c1ccc(F)cc1	inactive
Cc1ccc(C)c(N2CCN(S(=O)(=O)c3ccc4c(c3)oc(=O)n4C)CC2)c1	inactive
COc1ccc(-n2c(C)cc(C(=O)CSc3nnc(-c4cccs4)o3)c2C)cc1	inactive
N#Cc1nc(COc2ccc(-c3ccccc3)cc2)oc1NCc1cccnc1	inactive
Cc1ccc2c(c1)N(S(=O)(=O)c1cc(-c3cc(C)no3)ccc1C)CCO2	inactive
C=CCn1c(SCC(=O)Nc2nc3ccccc3s2)nnc1-c1ccccc1O	inactive
COc1cccc(CNS(=O)(=O)c2ccc3c(c2)CC(C)N3C(=O)C2CCC2)c1 (configuration not stated)	inactive
Cc1ccc(NC(=O)CN(C)CC(=O)Nc2cccc(F)c2)cc1[N+](=O)[O-]	inactive

SMILES	calcium response (% of ionomycin)
Cc1cc(C=O)c(C)n1-c1ccc(NC2CCCCC2)c([N+](=O)[O-])c1	inactive
O=C(Nc1ccccc1)c1ccccc1NC(=O)C(F)(F)F	inactive
CCCC(=O)Nc1ccccc1N1CCN(C(=O)c2ccccc2)CC1	inactive
Cc1nc2c(C(=O)NCc3ccc4c(c3)OCO4)c[nH]n2c(=O)c1Cc1ccccc1F	inactive
N#CC1=C(SCc2ccccc2)NC(=O)C(C#N)C12CCCC2 (configuration not stated)	inactive
S=C(NCC1CCCO1)N1CCN(c2ccc(Cl)c(Cl)c2)CC1 (configuration not stated)	inactive
COC(=O)c1ccc(NC(=O)c2ccccc2NS(=O)(=O)c2ccccc2)cc1	inactive
CCOC(=O)C(Sc1ncc(C#N)c(N)n1)C(C)C (configuration not stated)	inactive
COc1ccc(CCC(=O)c2ccc(OC)cc2)cc1	inactive
CCOC(=O)N1CC=C2C(C#N)=C(N)C(C#N)(C#N)[C@H](c3cccs3)[C@H]2C1	inactive
Cc1cc(C)cc(NS(=O)(=O)c2ccc(Oc3ncc(C(F)(F)F)cc3Cl)cc2)c1	inactive
COc1ccc(OCC(=O)NCCc2ccc(S(N)(=O)=O)cc2)cc1	inactive
COc1ccc2[nH]cc(/C=C(/C#N)S(=O)(=O)c3ccccc3)c2c1	inactive
COc1ccc(S(=O)(=O)NCCCCOc2ccc(Cl)cc2)cc1	inactive
S=C(NCc1cccs1)Nc1ccc(Cl)cc1	inactive
CC1CCN(C(=O)c2ccc(CSc3ccc(Cl)cc3)cc2)CC1	inactive
CC(C)CNC(=S)NNC(=O)c1nn(C)cc1Cl	inactive
O=C(CNCCC1=CCCCC1)Nc1ccccc1N1CCCCCC1	inactive
O=C(COC(=O)CCc1c[nH]c(=O)[nH]1)Nc1ccccc1Cl	inactive
O=S1(=O)CCN(Cc2ccccc2Cl)CC1	inactive
Cc1noc(C)c1COC(=O)c1cc2ccccc2cc1O	inactive
O=C(CSCc1ccc(Cl)cc1)N1CCN(Cc2ccc3c(c2)OCO3)CC1	inactive
O=C(NC(=S)Nc1ccccc1C(=O)O)c1ccc(-c2ccc(Br)cc2)o1	29% (active)
C=C(C)Cn1c(C)cc(C)c(S(=O)(=O)c2ccccc2C)c1=O	inactive
COc1ccc(NC(=O)C2=CC(c3ccc(OC)c(OC)c3)=NS(=O)(=O)N2C)cc1	inactive
CCCc1cc(=S)n2c([nH]c3ccccc32)c1C#N	inactive

SMILES	calcium response (% of ionomycin)
c1ccc(-c2nnc(SCc3nc4ccccc4[nH]3)o2)cc1	inactive
O=C(O)c1ccc(NC(=O)C2CCCCC2)cc1	inactive
CCn1nccc1C(=O)Nc1ccc(S(=O)(=O)NC23CC4CC(CC(C4)C2)C3)cc1	inactive
Cc1nc2ccccc2cc1OCc1ccc(F)cc1	inactive
O=C(Nc1nc(-c2ccc3c(c2)OCO3)cs1)c1ccncc1	inactive
Fc1ccc2[nH]c3c(N4CCSCC4)ncnc3c2c1	inactive
CSc1cccc(NC(=S)N(C(C)C)C(C)c2ccccn2)c1 (configuration not stated)	inactive
CC(C)(C)C(=O)/C(C#N)=C/c1ccc(O)cc1	inactive
Cn1c(CN2CCOCC2)nc2cc(NC(=O)c3ccc(Cl)cc3)ccc21	inactive
O=C(CN1CCN(C(=S)NC2CCCC2)CC1)Nc1ccc(Oc2ccccc2)cc1	inactive
COc1ccc(Cl)cc1NC(=O)CCS(=O)(=O)c1cc2c(cc1C)NC(=O)CO2	inactive
CCc1cc2c(N3CCN(c4nnc(CC)s4)CC3)ncnc2s1	inactive
Cc1ccc(-n2[nH]c(C)c(/C=N/N3C(=O)c4cccc5cccc(c45)C3=O)c2=O)cc1	43.5% (active)
Cc1ccc2c(c1)N(CC(=O)N1CCCc3ccccc31)C(=O)C(C)O2 (configuration not stated)	inactive
Cn1c(CCN2CCCCCC2)nc2cc(NC(=O)Nc3ccccc3)ccc21	inactive
CC(=O)c1cc(CN2CCC(C(=O)Nc3cccc(-c4cscn4)c3)CC2)cs1	inactive
Cc1ccc(-c2noc(CSc3nnnn3-c3ccccc3)n2)cc1	inactive
Cn1c(=O)n(C)c2cc(S(=O)(=O)N3CCCc4ccccc43)ccc21	inactive
CC(=O)c1c(C)[nH]c(C(=O)COC(=O)c2cccc(S(=O)(=O)N(C)c3ccccc3)c2)c1C	inactive
CN1c2ccc(C=O)c3c(C=O)ccc(c23)N(C)C1(C)C	64.5% (active)
O=C(COc1ccccc1)NCc1ccc2c(c1)OCO2	inactive
Cc1nc(CNS(=O)(=O)c2ccc(Oc3ccccc3)cc2)cs1	inactive
COc1ccc(C(=O)NC2CCCc3c2cnn3-c2cccc(C)c2C)c(OC)n1 (configuration not stated)	inactive
O=C1c2ccccc2C(Nc2ccc3c(c2)OCCO3)N1Cc1ccco1 (configuration not stated)	inactive
